According to paper PMC11062922 (Nature Chemical Biology, 2023):
Like-named read-outs stand apart in the source and are kept apart here.

Experiments:
Set-up in all cases: species or system human, MV4-11 + K-562 + COLO205 + SK-N-BE2 + OVCAR-8
JAK2 = conditions: read-out: apparent Kd, compound concentrations: 100 nM and 1000 nM (sheet 'Samples'), n = 1
MAPK11 = conditions: read-out: apparent Kd, n = 1
MAPK14 = conditions: read-out: apparent Kd, n = 1
MAPK10 = conditions: read-out: apparent Kd, n = 1
MAPK8 = conditions: read-out: apparent Kd; compound concentrations:100 nM and 1000 nM (sheet 'Samples'); n = 1
MAPK9 = conditions: read-out: apparent Kd; compound concentrations:100 nM and 1000 nM (sheet 'Samples'); n = 1
MAPKAPK2 = conditions: read-out: apparent Kd; compound concentrations:100 nM and 1000 nM (sheet 'Samples'); n = 1
STK26 = conditions: read-out: apparent Kd; compound concentrations: 100 nM and 1000 nM (sheet 'Samples'), CATDS: 0.44700655759470098; n = 1
MAP3K12 = conditions: read-out: apparent Kd; compound concentrations:100 nM and 1000 nM (sheet 'Samples'); n = 1
NUAK1 = conditions: read-out: apparent Kd; compound concentrations:100 nM and 1000 nM (sheet 'Samples'); n = 1
NUAK2 = conditions: read-out: apparent Kd; compound concentrations:100 nM and 1000 nM (sheet 'Samples'); n = 1
MARK4 = conditions: read-out: apparent Kd; compound concentrations: 100 nM and 1000 nM (sheet 'Samples'), CATDS: 0.22058260458437301; n = 1
PIK3CB = conditions: read-out: apparent Kd, n = 1
RIOK2 = conditions: read-out: apparent Kd; compound concentrations: 100 nM and 1000 nM (sheet 'Samples'), CATDS: 0.25235817930049498; n = 1
MAP2K1 = conditions: read-out: apparent Kd; compound concentrations:100 nM and 1000 nM (sheet 'Samples'); n = 1
MAP3K1 = conditions: read-out: apparent Kd; compound concentrations:100 nM and 1000 nM (sheet 'Samples'); n = 1
LIMK1 = conditions: read-out: apparent Kd; compound concentrations: 100 nM and 1000 nM (sheet 'Samples'), CATDS: 0.71485033586555802; n = 1
LIMK2 = conditions: read-out: apparent Kd; compound concentrations: 100 nM and 1000 nM (sheet 'Samples'), CATDS: 0.38445187661018698; n = 1
PIK3CA = conditions: read-out: apparent Kd; compound concentrations: 100 nM and 1000 nM (sheet 'Samples'), CATDS: 0.76689409603513903; n = 1
MAP2K2 = conditions: read-out: apparent Kd; compound concentrations:100 nM and 1000 nM (sheet 'Samples'); n = 1
NQO1 = conditions: read-out: apparent Kd; compound concentrations:100 nM and 1000 nM (sheet 'Samples'); n = 1
PIK3CD = conditions: read-out: apparent Kd; compound concentrations: 100 nM and 1000 nM (sheet 'Samples'), CATDS: 0.441724722045092; n = 1
[1] = compound concentrations: 100 nM and 1000 nM (sheet 'Samples'), CATDS: 1
[2] = compound concentrations:100 nM and 1000 nM (sheet 'Samples')

Cl.Nc1c(C(=O)c2cccc(C#CCN3CCOCC3)c2)cnn1-c1ccc(F)cc1 [RO1153320-001]
potency estimated from few doses (JAK2; CATDS: 0.47869568713999899): 815 nM | potency estimated from few doses (MAPK11; compound concentrations: 100 nM and 1000 nM (sheet 'Samples'), CATDS: 0.52328893159992096): 682 nM

CN1CCN(CCc2cccc(C(=O)c3cnn(-c4ccc(F)cc4)c3N)c2)CC1.Cl [RO1160347-001]
potency estimated from few doses (MAPK11; [1]): 1330 nM

CN(C)CC#Cc1cccc(C(=O)c2cnn(-c3ccc(F)cc3)c2N)c1.Cl [RO1154641-001]
potency estimated from few doses (MAPK11; compound concentrations: 100 nM and 1000 nM (sheet 'Samples'), CATDS: 0.57557980724534297): 758 nM | potency estimated from few doses (MAPK14; compound concentrations: 100 nM and 1000 nM (sheet 'Samples'), CATDS: 0.44196522207196598): 1300 nM

Nc1c(C(=O)c2cccc(OC[C@H](O)CO)c2)cnn1-c1ccc(F)cc1 [RO3201196-000]
potency estimated from few doses (MAPK11; [1]): 697 nM

N#CCn1c(=O)c(Oc2ccc(F)cc2F)cc2cnc(NC3CCOCC3)nc21 [RO5040027-000]
potency estimated from few doses (MAPK10; [2]): 45.1 nM | potency estimated from few doses (MAPK11; [2]): 146 nM | potency estimated from few doses (MAPK14; [2]): 3.79 nM | potency estimated from few doses (MAPK8): 523 nM | potency estimated from few doses (MAPK9): 146 nM | potency estimated from few doses (MAPKAPK2): 3.65 nM

CN1CCN(CC#Cc2cccc(C(=O)c3cnn(-c4ccc(F)cc4)c3N)c2)CC1.Cl [RO1154309-001]
potency estimated from few doses (MAPK11; compound concentrations: 100 nM and 1000 nM (sheet 'Samples'), CATDS: 0.56724832291410499): 811 nM | potency estimated from few doses (STK26): 1310 nM

Cl.Nc1c(C(=O)c2cccc(-c3cccnc3)c2)cnn1-c1ccc(F)cc1F [RO1164194-001]
potency estimated from few doses (MAPK11; compound concentrations: 100 nM and 1000 nM (sheet 'Samples'), CATDS: 0.82795584306013303): 112 nM | potency estimated from few doses (MAPK14; compound concentrations: 100 nM and 1000 nM (sheet 'Samples'), CATDS: 0.35813974934326798): 968 nM

O=C(Nc1n[nH]c2nc(-c3ccccc3)c(Cl)cc12)C1CC1 [SB-734909]
potency estimated from few doses (MAP3K12): 1520 nM | potency estimated from few doses (MAPK11; [2]): 1940 nM | potency estimated from few doses (NUAK1): 1980 nM | potency estimated from few doses (NUAK2): 1350 nM

Nc1c(C(=O)c2cccc(C#CCO)c2)cnn1-c1ccc(F)cc1 [RO1153836-000]
potency estimated from few doses (MAPK11; [1]): 591 nM

Cl.Cn1c(=O)c(Oc2ccc(F)cc2F)cc2cnc(NC(CO)CO)nc21 [RO3310123-001]
potency estimated from few doses (MAPK10; compound concentrations: 100 nM and 1000 nM (sheet 'Samples'), CATDS: 0.34863308961168299): 1500 nM | potency estimated from few doses (MAPK14; compound concentrations: 100 nM and 1000 nM (sheet 'Samples'), CATDS: 0.88366158604644096): 106 nM

COC(=O)Nc1nc2ccc(Sc3ccc(NC(=O)Nc4cc(C(F)(F)F)ccc4F)cc3)cc2[nH]1.O=S(=O)(O)O [GW607049C]
potency estimated from few doses (MAPK10; compound concentrations: 100 nM and 1000 nM (sheet 'Samples'), CATDS: 0.243888047714692): 1550 nM | potency estimated from few doses (MARK4): 1930 nM | potency estimated from few doses (PIK3CB; compound concentrations: 100 nM and 1000 nM (sheet 'Samples'), CATDS: 0.29379902166128602): 1090 nM | potency estimated from few doses (RIOK2): 1440 nM

COCCNC(=O)c1ccc(-c2cc(C(=O)NC3CC3)cc(F)c2C)cc1 [GW868318X]
potency estimated from few doses (MAPK11; [2]): 108 nM | potency estimated from few doses (MAPK14; compound concentrations: 100 nM and 1000 nM (sheet 'Samples'), CATDS: 0.55857087808569805): 22.7 nM | potency estimated from few doses (MAPKAPK2): 79.6 nM

CCOc1cc(N2CCC(O)CC2)ccc1Nc1ncc2c(n1)N(C)c1ccccc1C(=O)N2C [XMD8-92]
potency estimated from few doses (MAP2K1): 1780 nM

Cl.Cn1c(=O)c(Oc2ccc(F)cc2F)cc2cnc(NCCS(C)(=O)=O)nc21 [RO3309294-001]
potency estimated from few doses (MAPK14; [1]): 344 nM

C[C@@H](Oc1cc(-n2cnc3ccc(-c4ccncc4)cc32)sc1C(N)=O)c1ccccc1Cl [GSK483724A]
potency estimated from few doses (MAP3K1): 1840 nM

CCCCN(Cc1ccccc1)C(=O)c1ccc(S(=O)(=O)Nc2ccccc2)cc1 [TH257]
potency estimated from few doses (LIMK1): 578 nM | potency estimated from few doses (LIMK2): 2320 nM

NC(=O)c1sc(-n2cnc3cc(C(F)(F)F)ccc32)cc1OCc1ccccc1Br [GW853609X]
potency estimated from few doses (JAK2; CATDS: 0.37091451707305101): 1140 nM | potency estimated from few doses (PIK3CA): 204 nM

Cc1c(Cn2c(C)nn3c(=O)cc(N4CCOC(C)C4)nc23)cccc1C(F)(F)F (stereo not drawn) [GSK2344444A]
potency estimated from few doses (MAP2K1): 2250 nM | potency estimated from few doses (MAP2K2): 1810 nM | potency estimated from few doses (NQO1): 1560 nM | potency estimated from few doses (PIK3CB; [2]): 13.4 nM | potency estimated from few doses (PIK3CD): 20 nM
